Compound activity (PubChem)
Sampled rows, rich in hits. Any-hit rate of the full collection: about 3.5%.
FBW7 act = activators of human E3 ligase FBW7; Q969H0; AlphaScreen FBW7–phospho-cyclin E peptide binding, activator screen; normalized activity (activation), % at 26.1 µM; 650,000 tested, 0.13% active; in the data active = normalized activity above about 1.9%;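 note: purified mutant Fbw7 with reduced substrate affinity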
TEAD-YAP inh = TEAD-YAP interaction inhibition | HEK-TIYL cells, TEAD-Gal4/YAP UAS-luciferase luminescence | inhibition, % at 9.12 µM | 640,000 tested, 1.4% active; in the data active = inhibition above about 32%
MITF inh = blocks human microphthalmia-associated transcription factor. O75030. AlphaScreen MITF homodimerization, bead proximity signal. inhibition, % at 2.6 µM. 650,000 tested, 0.91% active; in the data active = inhibition above about 50%
Target sequence (O75030 whole entry, looked up): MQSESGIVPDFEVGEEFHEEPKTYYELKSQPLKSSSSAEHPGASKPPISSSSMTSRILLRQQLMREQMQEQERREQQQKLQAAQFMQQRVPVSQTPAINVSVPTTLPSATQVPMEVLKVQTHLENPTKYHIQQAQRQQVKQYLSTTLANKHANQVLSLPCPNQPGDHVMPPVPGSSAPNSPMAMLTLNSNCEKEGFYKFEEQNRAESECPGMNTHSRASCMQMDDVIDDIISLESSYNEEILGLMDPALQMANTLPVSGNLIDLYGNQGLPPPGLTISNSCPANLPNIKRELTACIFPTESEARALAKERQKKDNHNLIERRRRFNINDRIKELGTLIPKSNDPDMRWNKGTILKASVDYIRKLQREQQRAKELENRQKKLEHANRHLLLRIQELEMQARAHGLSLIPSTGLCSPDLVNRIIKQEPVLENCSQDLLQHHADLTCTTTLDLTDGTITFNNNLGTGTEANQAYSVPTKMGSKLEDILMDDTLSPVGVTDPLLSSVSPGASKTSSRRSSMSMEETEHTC
GPR151 activ = human GPR151 activation; Q8TDV0; PathHunter beta-arrestin GPR151 cells, luminescence; activation, % at 11.2 µM; 650,000 tested, 1% active; in the data active = activation above about 4.9%
MITF confirm = confirmation of human MITF inhibitors | AID 1259372 | AlphaScreen MITF homodimerization, biotin/His-MITF beads | inhibition, % at 2.6 µM | shares compounds with MITF inh | 4,700 tested, 16% active;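 active = inhibition above a cutoff derived from the DMSO control wells, cut at about 28% in these data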;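 note: inhibitors lower the bead chemiluminescence by keeping MITF from dimerizing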
AlphaScreen DR = optically interferes with AlphaScreen signal in dose response; AlphaScreen optical interference counterscreen, cell-free; shares compounds with MITF inh; 480 tested, 6% active; IC50, µM; call rule not given here
AS interf ctr = optically interferes with AlphaScreen signal; shares compounds with MITF inh; inhibition, % at 2.6 µM; LysRS AlphaScreen counterscreen, signal interference, triplicate; AID 1259376; 4,700 tested, 7.6% active;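 active = inhibition above a cutoff derived from the DMSO control wells, cut at about 30% in these data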
Each line names hits and unclear results; the compound was inactive in the other large screens (follow-up assays come after a bar, where shown).

COc1ccc(NC(=O)CNCCN2CCCCC2)cc1	none
COc1ccc(CN2CCN(Cc3ccccc3[N+](=O)[O-])CC2)cc1OC	MITF inh 67 | MITF confirm inactive | AS interf ctr inactive
CCC(C)NC(=O)CSc1nnc(-c2ccoc2C)n1Cc1ccccc1 (configuration not stated)	none
CCOC(=O)C1CCN(C(=O)c2ccc(N3CC4CC(C3)c3cccc(=O)n3C4)c(NC(=O)c3ccc(C(C)(C)C)cc3)c2)CC1 (configuration not stated)	MITF inh 67 | MITF confirm inactive | AS interf ctr inactive
CC(C)(C)c1nc2ccccc2c2nn(CC(=O)NC3CCCCC3)c(=O)n12	none
COc1ccc(-c2nc3cnccn3c2NC(C)(C)C)cc1CN1CCOCC1	none
COc1cc(CN2CCN(Cc3ccccc3)CC2)cc(OC)c1O	MITF inh 79 | MITF confirm inactive | AS interf ctr inactive
Cc1ccccc1C(=O)NC(C)c1nnc2n1CCN(Cc1ccccc1F)CC2 (configuration not stated)	none
O=C(COc1ccc(F)cc1)NCc1ccsc1	none
CC(=O)Nc1ccc(CN2CCN(c3ccccn3)CC2)cc1	none
FC(F)(F)c1ccccc1CN1CCN(Cc2ccc(Br)cc2)CC1	MITF inh 81.8 | MITF confirm inactive | AS interf ctr inactive
Cc1cc(C)c(C2C(C#N)=C(N)Oc3n[nH]c(C)c32)cc1CSc1ccc(Br)cc1 (configuration not stated)	MITF inh 99.2 | MITF confirm inactive | AS interf ctr inactive
CNC(=O)c1c(NC(=O)c2cccc(C)c2)sc2c1CCC2	none
O=[N+]([O-])c1ccc(CN2CCN(c3cccc(Cl)c3)CC2)o1	none
Cc1cc(=O)[nH]c2nnc(SCC(=O)N3CCC(Cc4ccccc4)CC3)n12	none
COc1ccc(OCC(=O)NCCN2CCCCC2)cc1	none
C=CCc1cc(OC)ccc1OCCCCn1cncn1	MITF inh 76.0 | MITF confirm inactive | AS interf ctr inactive
COc1ccc(C(C)N(C)CC(=O)N(C)C(C)c2ccc(OC)c(OC)c2)cc1OC (configuration not stated)	none
CCN(CC)S(=O)(=O)c1cccc(-c2nnc(-c3cccc([N+](=O)[O-])c3)o2)c1	none
Cc1ccc(NC(=O)c2sc3ncn(CC(=O)N4CCN(c5ccccn5)CC4)c(=O)c3c2C)c(Br)c1	none
O=c1c2sc(=S)n(Cc3ccco3)c2nc(SCc2ccc(F)cc2Cl)n1-c1ccccc1	MITF inh 51.4 | MITF confirm inactive | AS interf ctr inactive
CCOC(=O)c1cnc(OC)[nH]c1=O	none
COc1ccc(S(=O)(=O)Nc2ccc(S(=O)(=O)NC(C)(C)C)cc2)cc1	none
O=C(O)c1cc(N2C(=O)C3C4C=CC(C5CC45)C3C2=O)ccc1Cl (configuration not stated)	none
CCCCNC(=O)CN1N=C(c2ccccc2)CCC1=O	none
CCOC(=O)C1CCN(C(=O)c2cc3nc(-c4ccc(OC)cc4)cc(C(F)(F)F)n3n2)CC1	MITF inh 61 | MITF confirm inactive | AS interf ctr inactive
C/C(=N\Nc1ccc(S(=O)(=O)O)cc1)c1ccc([N+](=O)[O-])o1	MITF inh 60 | MITF confirm 40 | AlphaScreen DR inactive | AS interf ctr inactive
COc1ccc(NC(=O)c2cn(-c3ccc(C)c(C)c3)c(=O)c3ccccc23)cc1Cl	none
FC(F)(F)c1ccccc1CN1CCN(C2CCCC2)CC1	MITF inh 64.3 | MITF confirm inactive | AS interf ctr inactive
COc1ccccc1COCC(O)CNCC1(N2CCCCC2)CCCCC1 (configuration not stated)	MITF inh 68 | MITF confirm inactive | AS interf ctr inactive
COc1cc(C)c2c(c1C=O)Oc1c(c(C)c(O)c3c1C(O)OC3=O)OC2=O (configuration not stated)	MITF inh 74.0 | MITF confirm 83.7 | AlphaScreen DR inactive | AS interf ctr inactive
COc1ccccc1CN1CCC(N2CC(C)OC(C)C2)CC1 (configuration not stated)	MITF inh 52 | MITF confirm inactive | AS interf ctr inactive
CCCCNCCCOc1ccc(OCC)cc1	MITF inh 51.4 | MITF confirm inactive | AS interf ctr inactive
CCOC(=O)C1=C(C)N(c2ccccc2)C(C)=C(C(=O)OCC)C1c1ccc(Br)cc1	none
CCCCS(=O)(=O)C1CCCCC1OC(=O)CCN1CCCCC1 (configuration not stated)	MITF inh 51 | MITF confirm inactive | AS interf ctr inactive
O=C1CSc2ccc(S(=O)(=O)N3CCCC3)cc2N1	MITF inh 116 | MITF confirm inactive | AS interf ctr inactive
Fc1ccc(N2CCN(Cc3ccc(Br)o3)CC2)cc1	MITF inh 51 | MITF confirm inactive | AS interf ctr inactive
Cc1cccc(NC(=S)NNC(=O)CC(C)O)c1C (configuration not stated)	MITF inh 57 | MITF confirm inactive | AS interf ctr inactive
CCC(C)(C)n1nnnc1CN(Cc1ccccc1)Cc1cccs1	MITF inh 76 | MITF confirm inactive | AS interf ctr inactive
COC(=O)c1ccc(OCCCCN2CC(C)OC(C)C2)cc1 (configuration not stated)	MITF inh 53.9 | MITF confirm inactive | AS interf ctr inactive
COc1ccc(OC)c(NC(=O)CN2CCN(Cc3ccccc3)CC2)c1	MITF inh 62 | MITF confirm inactive | AS interf ctr inactive
O=C(NC1C2CC3CC(C2)CC1C3)c1ccc(CN2CCC(O)CC2)[nH]c1=O (configuration not stated)	none
CC1CCN(C(=O)Nc2ccc(Cl)cc2)CC1	none
COC(=O)c1cc(CNCC(c2ccco2)N2CCCCC2)oc1C (configuration not stated)	MITF inh 75.6 | MITF confirm inactive | AS interf ctr inactive
C=CCNCCCOc1ccc(C)cc1[N+](=O)[O-]	none
COc1cc(C(=S)N2CCCCC2)ccc1OC(=O)c1ccccc1Cl	none
CS(=O)(=O)N1CCN(Cc2ccccc2C(F)(F)F)CC1	MITF inh 70.9 | MITF confirm inactive | AS interf ctr inactive
CC(=O)N1CCN(C(=O)COc2ccc(Br)cc2)CC1	MITF inh 53 | MITF confirm inactive | AS interf ctr inactive
O=C(c1ccncc1)N1CCN(Cc2cccc3ccccc23)CC1	MITF inh 67 | MITF confirm inactive | AS interf ctr inactive
COc1ccc(S(=O)(=O)NCCNc2nc3cc(C)cc(C)c3cc2C#N)cc1	none
O=C(c1cccc(Cl)c1)N1CCN(C2CCC(c3ccccc3)CC2)CC1 (configuration not stated)	none
COc1ccc(OC)c(S(=O)(=O)N(C)CC(=O)Nc2ccccc2F)c1	MITF inh 51 | MITF confirm inactive | AS interf ctr inactive
Cc1nn(C(=O)c2ccc3c(c2)OCO3)c(N)c1-c1ccccc1	MITF inh 51.6 | MITF confirm inactive | AS interf ctr inactive
COC(=O)c1c2c(c[n+](C)c1C)COC(C)(C)OC2	none
Cc1cccnc1Nc1nc(-c2cccs2)cs1	none
O=S(=O)(c1ccc(-c2csc(-c3ccccc3)n2)cc1)N1CCCC1	none
Cc1ccc(OCC(=O)Nc2cc(C)on2)c(C)c1	none
CC(=O)Oc1cccc(C(=O)Nc2cc(C(=O)O)ccc2C)c1	MITF inh 102.3 | MITF confirm inactive | AS interf ctr inactive
CCOC(=O)Cc1[nH]nc2c1C1(C(=O)N(CC)c3ccccc31)C(C#N)=C(N)O2 (configuration not stated)	MITF inh 60 | MITF confirm 28 | AlphaScreen DR inactive | AS interf ctr inactive
CCCNC(=O)c1ccnc(N2CCCC(C(=O)N(CC)CC)C2)c1 (configuration not stated)	none
O=C(O)c1cccc2c1NC(c1cccc(Br)c1)C1CC=CC21 (configuration not stated)	none
COc1ccc(OC)c(CN2CCN(Cc3ccccc3F)CC2)c1	MITF inh 77.1 | MITF confirm inactive | AS interf ctr inactive
CC1CCCC(NC(=O)C2N(CCN(C)Cc3ccccc3)C(=O)C3C(C(=O)Nc4ccc(Cl)cc4)C4C=CC32O4)C1C (configuration not stated)	none
CC(=O)N1CCN(Cc2cccc(Cl)c2Cl)CC1	none
